Data on 9 compounds can be found in PubChem BioAssay (EPA / NIEHS).

Experiment [1] addresses Estrogen receptor (Homo sapiens) (UniProt P03372). Nature of the experiment: NVS_NR_hER: NovaScreen (NVS) Nuclear Receptor Binding Assay for human Estrogen Receptor (ER) (AID 2283348). The gist of the method: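 Cell-free MCF7-derived ER preparation, specific radioligand displaced by test compound, read by scintillation counting 18 h post-dosing. Duplicate single-point 25 uM screen, then concentration-response confirmation; DMSO baseline.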

Experiment [2] shares this target. In words: OT_ER_ERaERa_1440: Odyssey Thera (OT) 24-hour HEK293T Protein-Complementation Assay for Estrogen Receptor-alpha/-alpha Homodimer (AID 2283349).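 Also: hits raise fluorescence above DMSO for agonists and antagonists alike.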 The gist of the method: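 HEK293T, stable ERα LBD (aa 310-547) homodimer PCA; 24 h compound exposure; mean fluorescence intensity (nuclear for agonists, nuclear plus cytoplasmic for antagonists) vs vehicle; positive fitting direction, DMSO baseline.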

The target is the same in experiment [3]. Nature of the experiment: OT_ER_ERaERa_0480: Odyssey Thera (OT) 8-hour HEK293T Protein-Complementation Assay for Estrogen Receptor-alpha/-alpha Homodimer (AID 2283351).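 Also: rise in fluorescence from reassembled reporter fragments on ERα LBD homodimer in nucleus or whole cell.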 The gist of the method: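 Measures ERα LBD (aa 310-547) homodimer complementation in stably transfected HEK293T at 8 h post-dose, with fluorescence intensity quantified on a laser scanning cytometer relative to DMSO controls.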

The target in experiment [4] is T1, Estrogen receptor (Homo sapiens) + Estrogen receptor beta (Homo sapiens) (UniProt P03372+Q92731). Nature of the experiment: OT_ER_ERaERb_0480: Odyssey Thera (OT) 8-hour HEK293T Protein-Complementation Assay for Estrogen Receptor-alpha/-beta Heterodimer (AID 2283352). The gist of the method:
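HEK293T cells expressing ER-alpha/ER-beta LBD fusions to complementary reporter fragments were dosed with compound for 8 hours. Heterodimer formation was read as increased nuclear (agonist) or nuclear plus cytoplasmic (antagonist) mean fluorescence intensity versus DMSO vehicle.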

Experiment [5] has as its target T1, Estrogen receptor (Homo sapiens) + Estrogen receptor beta (Homo sapiens). In words: OT_ER_ERaERb_1440: Odyssey Thera (OT) 24-hour HEK293T Protein-Complementation Assay for Estrogen Receptor-alpha/-beta Homodimer (AID 2283356).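 Also: heteromer of ER alpha and ER beta binding domains; hits raise reporter fluorescence and both agonists and antagonists give an increase.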 In outline: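 HEK293T cells stably expressing a PCA pair of ERα LBD (aa 310-547) and ERβ LBD (aa 263-489) were dosed for 24 h. Fluorescence intensity increase versus DMSO vehicle was fitted as gain-of-signal.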

In experiment [6] the target is Estrogen receptor beta (Homo sapiens) (UniProt Q92731). In words: OT_ER_ERbERb_0480: Odyssey Thera (OT) 8-hour HEK293T Protein-Complementation Assay for Estrogen Receptor-beta/-beta Homodimer (AID 2283357).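 Also: active means signal gain over DMSO baseline.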 The gist of the method:
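ER-beta LBD homodimer PCA stably expressed in HEK293T; 8 h compound exposure, then formaldehyde fixation and Draq5 staining. Gain in nuclear/cytoplasmic fluorescence intensity versus DMSO vehicle, read on laser scanning cytometer.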

Experiment [7] addresses Retinoic acid receptor alpha (Homo sapiens) (UniProt P10276). Nature of the experiment: NVS_NR_hRAR_Antagonist: NovaScreen (NVS) Nuclear Receptor Binding Assay for human Retinoic Acid Alpha Receptor Antagonism (RAR) (AID 2283358). In outline: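 RARalpha antagonism was read by TR-FRET as loss of binding signal versus DMSO, 2 h after chemical addition, in a biochemical format. Single-concentration duplicates (25 uM) were run first, and actives were retested in concentration series.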

Experiment [8] concerns the target human Peroxisome Proliferator-activated Receptor alpha (PPARa), PPARA (gene 5465) (UniProt Q07869). In words: NVS_NR_hPPARa: NovaScreen (NVS) Nuclear Receptor Binding Assay for human Peroxisome Proliferator-activated Receptor alpha (PPARa) (AID 2283359).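 Also: activity means loss of TR-FRET signal versus DMSO baseline.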 The gist of the method:
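Loss of TR-FRET binding signal relative to DMSO was measured 1 h after chemical addition to extracted receptor protein. Chemicals were first tested in duplicate at 25 uM, and actives were followed up in concentration series.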

Experiment [9] addresses Androgen Receptor/SRC-1 Co-activator, AR (gene 367) (UniProt P10275). In words: OT_AR_ARSRC1_0960: Odyssey Thera (OT) 16-hour HEK293T Protein-Complementation Assay for Androgen Receptor/SRC-1 Co-activator (AID 2283353).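 Also: actives raise the signal above DMSO so potency reflects increased AR and SRC-1 complex.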 The gist of the method:
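Sixteen-hour cell assay: Venus halves fused to AR and SRC-1 in HEK293T report binding. Images at 488/635 nm give an N/C ratio in the 488 nm channel over ≥400 cells, analysed as signal increase over DMSO.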

Experiment [10] shares this target. In words: OT_AR_ARSRC1_0480: Odyssey Thera (OT) 8-hour HEK293T Protein-Complementation Assay for Androgen Receptor/SRC-1 Co-activator (AID 2283354).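 Also: hits raise the complementation signal above DMSO so AC50 marks enhancers.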 The gist of the method: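 Reconstituted split-Venus YFP signal from AR–SRC-1 interaction, read by imaging 8 h post-dose in stable HEK293T lines. The 488 nm nucleus-to-cytoplasm ratio (≥400 cells/image) was fitted upward against DMSO.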

Experiment [11] has as its target chimpanzee Androgen Receptor (AR), AR (gene 747460) (UniProt O97775). Nature of the experiment: NVS_NR_cAR: NovaScreen (NVS) Nuclear Receptor Binding Assay for chimpanzee Androgen Receptor (AR) (AID 2283346).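 Also: radioligand displacement from AR measured by scintillation counting in a cell-free assay; a loss of bound radioligand signal versus DMSO counts as binding.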 In outline:
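Cell-free competition binding with insect-cell (Sf9/Sf21) extracted chimpanzee AR; scintillation signal from lysate at 72 h. Screened in duplicate at 25 uM, then concentration-response for actives; fitting relative to DMSO.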

Experiment [12] has as its target Bile acid receptor (Homo sapiens) (UniProt Q96RI1). In words: NVS_NR_hFXR_Agonist: NovaScreen (NVS) Nuclear Receptor Binding Assay for human Farnesoid X Receptor Agonism (FXR) (AID 2283347). The gist of the method:
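Agonist-mode FXR assay read by time-resolved FRET 1 h after compound addition, using isolated human receptor protein without cells. Duplicate 25 uM single-point primary screen, concentration series for confirmed actives; DMSO as baseline.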

In a further experiment the target is PGR (gene 5241) (UniProt P06401). Nature of the experiment: NVS_NR_hPR: NovaScreen (NVS) Nuclear Receptor Binding Assay for human Progestron Receptor (PR) (AID 2283360).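 Also: active means loss of bound radioligand signal versus DMSO baseline.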 In outline:
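Cell-free radioligand binding using receptor protein extracted from T47D cells, read by scintillation counting 18 hours after dosing. Loss of signal relative to DMSO baseline indicates displacement; primary screen single concentration 25 uM in duplicate, actives followed in concentration series.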

The target of experiment [13] is Bile acid receptor (Homo sapiens) (UniProt Q96RI1). Nature of the experiment: NVS_NR_hFXR_Antagonist: NovaScreen (NVS) Nuclear Receptor Binding Assay for human Farnesoid X Receptor Antagonism (FXR) (AID 2283350). In outline: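 Antagonist-format time-resolved FRET binding assay with extracted human receptor protein, read 1 hour after compound addition. Compounds first screened at 25 uM in duplicate, then actives tested in concentration series, with loss of signal relative to DMSO.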
Chain of Bile acid receptor (Homo sapiens) (Q96RI1 whole entry, looked up): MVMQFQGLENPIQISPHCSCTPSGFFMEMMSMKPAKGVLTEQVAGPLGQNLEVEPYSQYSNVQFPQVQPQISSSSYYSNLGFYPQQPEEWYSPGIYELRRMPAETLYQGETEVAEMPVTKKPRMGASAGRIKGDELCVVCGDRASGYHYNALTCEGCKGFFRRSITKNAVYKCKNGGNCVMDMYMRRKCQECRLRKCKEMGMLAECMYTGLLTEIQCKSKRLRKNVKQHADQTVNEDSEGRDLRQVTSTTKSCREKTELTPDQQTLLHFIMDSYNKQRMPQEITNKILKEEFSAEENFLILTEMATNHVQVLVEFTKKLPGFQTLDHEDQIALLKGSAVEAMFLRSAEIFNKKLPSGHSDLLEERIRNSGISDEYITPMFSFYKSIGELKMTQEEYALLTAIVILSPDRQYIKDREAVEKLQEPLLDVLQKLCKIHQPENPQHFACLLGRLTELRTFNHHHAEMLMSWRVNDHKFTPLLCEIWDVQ

Experiment [14] deals with Nuclear receptor subfamily 1 group I member 2 (Homo sapiens) (UniProt O75469). In words: NVS_NR_hPXR: NovaScreen (NVS) Nuclear Receptor Binding Assay for human Pregnane X Receptor (PXR) (AID 2283365).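 Also: a drop in FRET signal versus DMSO baseline means the compound binds.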 The gist of the method: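 Cell-free binding assay with extracted human PXR protein, read by TR-FRET 2 h after dosing; loss of signal relative to DMSO baseline indicates binding. Primary screen at 25 uM in duplicate, actives retested in concentration series.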
Chain of Nuclear receptor subfamily 1 group I member 2 (Homo sapiens) (O75469 whole entry, looked up): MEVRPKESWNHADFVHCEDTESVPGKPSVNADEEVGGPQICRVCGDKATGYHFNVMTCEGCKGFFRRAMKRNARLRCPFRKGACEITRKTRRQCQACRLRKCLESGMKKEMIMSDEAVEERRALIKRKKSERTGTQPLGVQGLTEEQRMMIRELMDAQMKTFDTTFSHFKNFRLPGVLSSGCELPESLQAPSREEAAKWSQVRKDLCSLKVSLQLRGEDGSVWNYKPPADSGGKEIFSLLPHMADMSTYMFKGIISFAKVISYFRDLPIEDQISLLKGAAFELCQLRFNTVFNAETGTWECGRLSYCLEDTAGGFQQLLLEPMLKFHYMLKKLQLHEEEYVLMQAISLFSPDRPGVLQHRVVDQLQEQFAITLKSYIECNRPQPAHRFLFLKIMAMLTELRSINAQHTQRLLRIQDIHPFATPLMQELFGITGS

For experiment [15], the target named is human Thyroid Receptor Alpha (TRa), THRA (gene 7067) (UniProt P10827). Nature of the experiment: NVS_NR_hTRa_Antagonist: NovaScreen (NVS) Nuclear Receptor Binding Assay for human Thyroid Receptor Alpha Antagonism (TRa) (AID 2283362). The gist of the method: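 Cell-free binding assay on extracted receptor protein, read 1 h after chemical dosing by AlphaLISA chemiluminescence; loss of signal relative to DMSO baseline marks antagonism. Primary screen ran in duplicate at 25 uM, with concentration series for actives.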

The structures appear in SMILES notation. “And” between values parts separate entries of the source, which are not always exact repeats. Equal entries are not always repeated. Inconclusive results are not listed. The source made the active and inactive calls. The calls were made as follows: active = hit-call score of the fitted dose curve at least 0.9, where 1 is the maximum; inconclusive = response in the unintended direction; inactive = score below 0.9.

T1 sequence (P03372 whole entry, looked up, the tested form may be a part): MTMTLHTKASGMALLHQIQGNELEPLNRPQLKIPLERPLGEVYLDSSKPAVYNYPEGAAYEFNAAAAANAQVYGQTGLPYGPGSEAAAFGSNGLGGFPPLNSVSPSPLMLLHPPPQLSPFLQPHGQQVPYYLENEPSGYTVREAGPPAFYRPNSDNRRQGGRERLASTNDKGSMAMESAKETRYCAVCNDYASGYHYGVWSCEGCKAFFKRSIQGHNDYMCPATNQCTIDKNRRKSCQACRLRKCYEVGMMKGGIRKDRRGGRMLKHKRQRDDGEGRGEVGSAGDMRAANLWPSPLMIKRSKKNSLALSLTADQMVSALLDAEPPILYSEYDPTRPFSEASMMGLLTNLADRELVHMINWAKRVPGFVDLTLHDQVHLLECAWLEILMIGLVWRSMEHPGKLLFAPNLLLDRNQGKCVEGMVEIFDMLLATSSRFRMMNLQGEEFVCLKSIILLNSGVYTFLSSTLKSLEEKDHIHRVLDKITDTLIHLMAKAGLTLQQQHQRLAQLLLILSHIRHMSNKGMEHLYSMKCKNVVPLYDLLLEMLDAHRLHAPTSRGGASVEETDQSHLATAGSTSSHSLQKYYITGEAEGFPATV
T1 sequence (Q92731 whole entry, looked up, the tested form may be a part): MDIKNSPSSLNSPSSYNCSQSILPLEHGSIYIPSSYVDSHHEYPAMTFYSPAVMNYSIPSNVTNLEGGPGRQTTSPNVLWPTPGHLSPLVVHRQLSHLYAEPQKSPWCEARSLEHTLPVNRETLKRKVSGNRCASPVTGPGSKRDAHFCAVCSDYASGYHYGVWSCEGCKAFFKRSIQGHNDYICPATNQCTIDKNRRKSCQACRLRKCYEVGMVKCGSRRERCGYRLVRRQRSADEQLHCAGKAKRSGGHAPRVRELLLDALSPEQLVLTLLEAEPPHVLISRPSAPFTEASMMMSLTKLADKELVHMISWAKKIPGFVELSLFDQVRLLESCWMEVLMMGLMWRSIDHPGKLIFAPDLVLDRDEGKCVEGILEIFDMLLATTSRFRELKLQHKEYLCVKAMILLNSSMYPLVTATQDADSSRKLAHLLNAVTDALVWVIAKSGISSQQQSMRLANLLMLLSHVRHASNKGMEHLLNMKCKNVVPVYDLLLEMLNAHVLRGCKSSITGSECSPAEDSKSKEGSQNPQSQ
Chain of Estrogen receptor (Homo sapiens) (P03372 whole entry, looked up): as the sequence (P03372 whole entry, looked up, the tested form may be a part) above
Chain of human Peroxisome Proliferator-activated Receptor alpha (PPARa), PPARA (gene 5465) (Q07869 whole entry, looked up): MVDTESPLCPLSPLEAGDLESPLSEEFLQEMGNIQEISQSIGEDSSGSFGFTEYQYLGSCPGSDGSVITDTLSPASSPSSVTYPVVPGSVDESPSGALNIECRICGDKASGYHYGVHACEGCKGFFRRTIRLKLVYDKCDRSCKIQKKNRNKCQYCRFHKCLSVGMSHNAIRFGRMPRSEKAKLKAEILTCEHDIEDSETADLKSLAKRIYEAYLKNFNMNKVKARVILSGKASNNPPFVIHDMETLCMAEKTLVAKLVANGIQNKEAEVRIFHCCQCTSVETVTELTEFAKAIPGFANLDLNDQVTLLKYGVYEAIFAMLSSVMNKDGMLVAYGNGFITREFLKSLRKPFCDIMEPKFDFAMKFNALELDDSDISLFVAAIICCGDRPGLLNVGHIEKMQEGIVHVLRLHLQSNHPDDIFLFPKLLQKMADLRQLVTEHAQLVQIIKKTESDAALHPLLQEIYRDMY
Chain of chimpanzee Androgen Receptor (AR), AR (gene 747460) (O97775 whole entry, looked up): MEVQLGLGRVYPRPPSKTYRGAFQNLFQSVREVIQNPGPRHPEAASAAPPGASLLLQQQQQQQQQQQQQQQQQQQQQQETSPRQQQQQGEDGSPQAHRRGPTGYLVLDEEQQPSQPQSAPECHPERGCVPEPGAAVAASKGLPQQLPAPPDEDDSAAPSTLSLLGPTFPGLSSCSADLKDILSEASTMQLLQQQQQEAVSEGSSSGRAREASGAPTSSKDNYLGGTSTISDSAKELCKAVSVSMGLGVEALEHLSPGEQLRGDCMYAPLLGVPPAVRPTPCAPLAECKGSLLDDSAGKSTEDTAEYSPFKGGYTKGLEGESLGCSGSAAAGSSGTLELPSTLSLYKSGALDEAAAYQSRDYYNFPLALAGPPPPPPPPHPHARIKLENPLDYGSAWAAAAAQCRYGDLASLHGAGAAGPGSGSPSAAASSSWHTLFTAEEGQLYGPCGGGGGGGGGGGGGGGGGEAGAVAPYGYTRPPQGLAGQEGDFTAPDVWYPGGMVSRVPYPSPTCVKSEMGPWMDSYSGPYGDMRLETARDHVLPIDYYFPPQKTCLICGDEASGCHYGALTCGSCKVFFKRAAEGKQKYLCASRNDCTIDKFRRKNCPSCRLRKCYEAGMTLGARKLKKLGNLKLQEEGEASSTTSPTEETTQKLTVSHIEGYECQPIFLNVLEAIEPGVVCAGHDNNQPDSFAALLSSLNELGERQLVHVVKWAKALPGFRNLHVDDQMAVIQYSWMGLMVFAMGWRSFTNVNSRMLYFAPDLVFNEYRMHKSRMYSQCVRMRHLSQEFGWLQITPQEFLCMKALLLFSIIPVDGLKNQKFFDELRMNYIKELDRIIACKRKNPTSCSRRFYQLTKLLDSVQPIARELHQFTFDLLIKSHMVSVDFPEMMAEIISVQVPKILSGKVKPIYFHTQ
Chain of Estrogen receptor beta (Homo sapiens) (Q92731 whole entry, looked up, the tested form may be a part): as the sequence (Q92731 whole entry, looked up, the tested form may be a part) above
Chain of Retinoic acid receptor alpha (Homo sapiens) (P10276 whole entry, looked up): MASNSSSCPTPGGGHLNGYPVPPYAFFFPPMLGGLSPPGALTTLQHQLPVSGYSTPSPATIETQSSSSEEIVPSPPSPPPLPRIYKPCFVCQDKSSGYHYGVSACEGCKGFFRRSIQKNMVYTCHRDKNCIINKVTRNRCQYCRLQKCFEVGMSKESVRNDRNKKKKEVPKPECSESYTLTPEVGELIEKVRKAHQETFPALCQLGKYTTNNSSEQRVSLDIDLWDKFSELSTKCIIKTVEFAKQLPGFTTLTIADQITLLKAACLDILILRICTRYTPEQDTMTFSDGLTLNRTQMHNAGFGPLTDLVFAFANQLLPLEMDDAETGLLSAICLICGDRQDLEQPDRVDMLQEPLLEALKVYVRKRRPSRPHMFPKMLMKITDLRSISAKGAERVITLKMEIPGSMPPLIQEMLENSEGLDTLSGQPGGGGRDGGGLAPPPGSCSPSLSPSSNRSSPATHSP
Chain of PGR (gene 5241) (P06401 whole entry, looked up): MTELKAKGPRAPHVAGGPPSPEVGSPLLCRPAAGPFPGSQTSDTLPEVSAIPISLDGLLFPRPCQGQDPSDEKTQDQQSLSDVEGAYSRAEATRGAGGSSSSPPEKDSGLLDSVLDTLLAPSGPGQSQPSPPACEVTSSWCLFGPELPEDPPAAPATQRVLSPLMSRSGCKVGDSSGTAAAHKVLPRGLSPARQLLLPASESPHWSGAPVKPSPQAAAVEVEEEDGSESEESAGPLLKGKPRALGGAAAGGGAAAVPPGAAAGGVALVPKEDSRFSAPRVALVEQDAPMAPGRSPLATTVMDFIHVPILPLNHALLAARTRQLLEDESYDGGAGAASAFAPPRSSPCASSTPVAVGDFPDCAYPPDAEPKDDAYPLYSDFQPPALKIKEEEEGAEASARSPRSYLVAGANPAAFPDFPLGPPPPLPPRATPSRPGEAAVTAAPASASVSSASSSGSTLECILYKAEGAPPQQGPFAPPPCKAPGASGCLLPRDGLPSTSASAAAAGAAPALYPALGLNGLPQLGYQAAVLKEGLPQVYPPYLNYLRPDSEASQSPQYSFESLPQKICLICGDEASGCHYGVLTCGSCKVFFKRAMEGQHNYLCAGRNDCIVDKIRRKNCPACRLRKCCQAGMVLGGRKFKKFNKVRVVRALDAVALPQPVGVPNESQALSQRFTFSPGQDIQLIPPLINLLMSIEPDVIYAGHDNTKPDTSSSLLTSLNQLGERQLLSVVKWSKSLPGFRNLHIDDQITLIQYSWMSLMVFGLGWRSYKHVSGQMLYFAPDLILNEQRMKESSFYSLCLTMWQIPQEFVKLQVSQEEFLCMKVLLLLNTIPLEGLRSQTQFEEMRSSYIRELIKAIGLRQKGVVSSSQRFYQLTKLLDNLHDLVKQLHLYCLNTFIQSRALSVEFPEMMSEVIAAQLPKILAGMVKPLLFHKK

Turning to `CCCN(CCC)N=O`, the result in experiment [1], in experiment [2], in experiment [3], in [4], in experiment [5] and in experiment [6] was inactive. In addition, the result in experiment [7] and in [8] was inactive.
In the case of `C=CC(=O)NCNC(=O)C=C`, the outcome in experiment [1], in experiment [2], in experiment [3], in [4], in experiment [9] and in [10] was inactive. For the same compound, the result in experiment [5] and in experiment [6] was inactive.
`CC(c1ccc(O)cc1)(c1ccc(O)cc1)c1ccc(O)cc1`: the AC50 is 25 µM (active) in experiment [11], 1.06 µM (active) in experiment [1], 11.9 µM (active) in experiment [2] and 11.9 µM (active) in experiment [3]. Moreover, the call in experiment [12] was inactive.
With `O=NN(c1ccccc1)c1ccccc1`, the call (in experiment [1]; in experiment [2]; in [3]; with PGR (gene 5241)) was inactive.
In the case of `O=C(O)C(F)(F)C(F)(F)C(F)(F)C(F)(F)C(F)(F)C(F)(F)C(F)(F)C(F)(F)F`, the result in [1], in experiment [2], in [13], in [4], in experiment [5] and in experiment [6] was inactive. Further, the call in [7] and in experiment [8] was inactive.
On to `O=C(O)C(F)(F)C(F)(F)C(F)(F)C(F)(F)C(F)(F)F`, for which the compound was called inactive in experiment [11], in experiment [2], in experiment [3], in experiment [4], in experiment [5] and in [6]. Moreover, in [8], the result was inactive.
As to `N#Cc1ccc(N(CC(N)=O)CC(F)(F)F)cc1C(F)(F)F`, the AC50 in [11] is 0.0178 µM (active). Further, the outcome in experiment [2], in experiment [3], in experiment [4] and in experiment [5] was inactive.
Turning to `CC(C)(O)C(=O)Nc1ccc([N+](=O)[O-])c(C(F)(F)F)c1`, the AC50 in experiment [11] was 155 nM (active) and 268 nM (active). Moreover, the result in [1], in experiment [2], in experiment [3], in experiment [4], in experiment [5] and in [6] was inactive. Further, the result (in experiment [8]; in the experiment with PGR (gene 5241); in experiment [14]) was inactive.
For the compound `COc1ccc(O)c(C(C)(C)C)c1`, the AC50 in experiment [11] was 27.7 µM (active); in [4], 50 µM (active); in experiment [5], 53.1 µM (active); in experiment [6], 31.8 µM (active); in experiment [15], 19.3 µM (active). For the same compound, the compound was called inactive in [1], in experiment [2] and in [3].

A word on the AC50: it is the concentration at which the activity in the assay is half-maximal.
